Activity calls are given as the source filed them. Unless noted, the rule behind the calls is not given here.

Experiment [1] deals with Wnt5a (protein binding on small-molecule microarray). In words: Wnt5a binders on small-molecule microarray, primary screen, biophysical, 635/667 nm fluorescence (AID 1142).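 Note: fluorescence read at 667 nm with signal to noise per printed feature.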 The settings on record: 635 nm fluorescence, higher = more signal.
Experiment [2] in a line: cell viability in Huh7 cells, primary screen, cytotoxicity control for HCV replication inhibitor project, CellTiter-Glo luminescence, basal, 48 h (AID 1143).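 Note: Huh7 hepatoma cells carrying a hepatitis C replication reporter with no stimulus; test concentration not given here.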 As to conditions: Huh7 HCV replicon, higher = more signal, called active from +8 up or from −8 down. Background: ATP-based viability assays read luminescence as a measure of living cells.
Experiment [3] can be described thus: P. aeruginosa biofilm formation inhibitors, primary screen, PAO1 strain, BacTiter-Glo luminescence, LB-PBS (AID 1144). The settings on record: 12 h, higher = more signal.
Experiment [4] can be described thus: CREB reporter modulators without forskolin, primary screen, cell-based, PC12, CRE-LacZ reporter, unstimulated (AID 1145). The settings on record: no forskolin, luminescence, 4.5 h, higher = more signal, called active from +8 up or from −8 down.
The nature of experiment [5]: CREB reporter modulators under forskolin, primary screen, cell-based, PC12, CRE-LacZ reporter, forskolin-stimulated (AID 1146).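 Note: PC12 cells with 6xCRE LacZ reporter stimulated by forskolin 10 µM; beta-galactosidase reporter signal reflecting CREB driven transcription.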 The settings on record: luminescence, 4.5 h, higher = more signal, called active from +8 up or from −8 down.
The target in experiment [6] is Streptavidin (Streptomyces avidinii) (UniProt P22629). In words: streptavidin binders on small-molecule microarray, primary screen, artefact control for SMM compound annotation, biophysical, 635/667 nm fluorescence (AID 1147).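 Note: signal reflects streptavidin binding to arrayed compounds as a control protein.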 The settings on record: streptavidin binding, higher = more signal.
Experiment [7] in a line: small-molecule binders of probe aInhba, primary screen, biochemical, small-molecule microarray, 635/667 nm fluorescence (AID 1148).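 Note: score merges 667nm spot fluorescence with signal-to-noise for antibody binding to printed compounds.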 The settings on record: higher = more signal.
Experiment [8] addresses Torsin-1A (Homo sapiens) (UniProt O14656). Put plainly: torsin A binders from cell lysate, primary screen, small-molecule microarray, wild-type, 635/667 nm (AID 1149). As to conditions: COS7 hTOR1A-WT lysate, 635 nm fluorescence, higher = more signal.
Experiment [9] has the same target. Put plainly: small-molecule binders of mutant TOR1A in lysate, primary screen, cell lysate, small-molecule microarray, COS7 lysate, 635/667 nm fluorescence (AID 1150).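 Note: score pools 667 nm emission and signal to noise measuring lysate protein binding.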 As to conditions: COS7 hTOR1A mutant lysate, 635 nm fluorescence, higher = more signal.
Experiment [10] concerns Sonic hedgehog protein (Shh). In words: small-molecule binders of Shh protein, primary screen, biochemical, small-molecule microarray, 635/667 nm fluorescence (AID 1151).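 Note: Shh protein binding to compounds spotted on small-molecule microarray slides; score combines spot fluorescence intensity with signal-to-noise across triplicate slides.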 As to conditions: small-molecule microarray binding, 635 nm fluorescence; higher = more signal.

Streptavidin (Streptomyces avidinii), sequence (P22629 whole entry, looked up): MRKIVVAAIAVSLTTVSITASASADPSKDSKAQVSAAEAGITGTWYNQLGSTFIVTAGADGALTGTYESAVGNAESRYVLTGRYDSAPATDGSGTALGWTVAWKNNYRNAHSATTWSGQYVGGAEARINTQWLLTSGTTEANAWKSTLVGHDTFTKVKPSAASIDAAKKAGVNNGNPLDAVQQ
Torsin-1A (Homo sapiens), sequence (O14656 whole entry, looked up): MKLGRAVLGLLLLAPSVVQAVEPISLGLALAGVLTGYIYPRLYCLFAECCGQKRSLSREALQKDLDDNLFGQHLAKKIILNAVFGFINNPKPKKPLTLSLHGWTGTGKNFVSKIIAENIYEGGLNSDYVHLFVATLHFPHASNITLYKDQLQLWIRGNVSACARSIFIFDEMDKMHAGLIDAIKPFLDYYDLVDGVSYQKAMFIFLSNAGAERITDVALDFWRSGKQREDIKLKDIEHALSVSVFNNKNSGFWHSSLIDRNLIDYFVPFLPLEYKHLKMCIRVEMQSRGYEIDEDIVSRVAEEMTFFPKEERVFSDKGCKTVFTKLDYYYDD

For `O=C1C[C@@](C(=O)NCc2ccccc2)(c2ccc([N+](=O)[O-])cc2)[C@@H](c2ccc(CO)cc2)N1C1CCCCC1`, the composite z-score in experiment [1] was 0.203; in experiment [6], -0.0057; in experiment [7], 0.333; with Torsin-1A (Homo sapiens) [8] it was 0.944; with Torsin-1A (Homo sapiens) [9], 0.812; in [10], 0.998. The z-score in [2] was -4.1 (inactive); in [3], -0.967 (inactive); in experiment [4] it was 0.531 (inactive); in experiment [5] it was -0.932 (inactive).
As to `COc1ccc(C(O)C2C=CC3C(=O)N(c4ccccc4)C(=O)C3N2Nc2ccc(C#N)cc2)cc1OCc1ccccc1` (stereo not given), the composite z-score was 0.512 in experiment [1]; 1.65 in [6]; 0.274 in experiment [7]; 0.056 in the experiment with Torsin-1A (Homo sapiens) [8]; 1.12 with Torsin-1A (Homo sapiens) [9]; -0.189 in experiment [10]. For the same compound, the z-score in experiment [2] was 0.0667 (inactive); in experiment [3], -0.753 (inactive); in [4], 1.39 (inactive); in experiment [5], 0.338 (inactive).
For the compound `CC=CC(O)C1C=CC2C(=O)NC(=O)C2N1Nc1ccc(Cl)cc1Cl` (stereo not given), the composite z-score in [1] is -0.242; in experiment [6], 0.0171; in experiment [7], -0.176; with Torsin-1A (Homo sapiens) [8] it was 0.34; in the experiment with Torsin-1A (Homo sapiens) [9] it was 0.0964; in experiment [10] it was 0.443. Besides, the z-score was 0.323 (inactive) in experiment [2], 0.101 (inactive) in experiment [3], -0.133 (inactive) in experiment [4] and 0.467 (inactive) in experiment [5].
Consider `CN(C)CCCCNC(=O)[C@H]1C[C@H]2C(=O)NCC(=O)N2[C@H]1c1ccc(O)cc1`, for which the composite z-score in experiment [1] was -0.311; in experiment [6], -0.761; in experiment [7], -0.344; in the experiment with Torsin-1A (Homo sapiens) [8], -0.0276; with Torsin-1A (Homo sapiens) [9], 1.07; in experiment [10], 1.57. Besides, the z-score in experiment [2] is 0.153 (inactive); in experiment [3], 0.0384 (inactive); in experiment [4], -0.943 (inactive); in experiment [5], -0.489 (inactive).
In the case of `CCOC(=O)c1cn(C[C@H](Cc2ccccc2)NC(=O)N[C@H](CO)CCc2oc(C(C)=O)c(C(=O)OC)c2C(=O)OC)nn1`, the composite z-score was 0.0532 in experiment [1]; 0.486 in experiment [6]; -0.0762 in [7]; 0.439 in the experiment with Torsin-1A (Homo sapiens) [8]; 0.692 in the experiment with Torsin-1A (Homo sapiens) [9]; 1.63 in experiment [10]. Besides, the z-score in experiment [2] was -2.84 (inactive); in experiment [3], 0.279 (inactive); in experiment [4], 1.4 (inactive); in experiment [5], -0.158 (inactive).
As to `CCCC[C@H]1C[C@@H]1[C@@H]1N(C(C)=O)[C@H](c2cccc(OC)c2)CC12CC2`, the composite z-score in [1] is -0.0718; in experiment [6] it was 0.361; in experiment [7] it was 0.0111; with Torsin-1A (Homo sapiens) [8] it was -0.53; with Torsin-1A (Homo sapiens) [9], 0.0852; in [10] it was -0.784. The z-score in experiment [2] is -0.338 (inactive); in experiment [3] it was 0.824 (inactive); in [4], 0.583 (inactive); in experiment [5], -0.0157 (inactive).
With `CCCNC(=O)[C@@]1(c2ccc([N+](=O)[O-])cc2)CC(=O)N(C(C)C)[C@@H]1c1ccc(CO)cc1`, the composite z-score was -0.47 in experiment [1]; -1.07 in [6]; -0.153 in experiment [7]; -2.12 with Torsin-1A (Homo sapiens) [8]; -0.42 in the experiment with Torsin-1A (Homo sapiens) [9]; -0.738 in [10]. In addition, the z-score in experiment [2] is -1.22 (inactive); in experiment [3], 0.313 (inactive); in [4], 0.558 (inactive); in [5], 0.282 (inactive).
In the case of `C=CCNC(=O)[C@H]1[C@@H]2C(=O)O[C@@H](c3ccccc3)[C@@H](c3ccccc3)N2[C@@H](c2ccc(OCCO)cc2)[C@]12C(=O)Nc1ccc(C#CC3(O)CCCCCC3)cc12`, the composite z-score in experiment [1] worked out at 0.564; in experiment [6] it was 0.618; in experiment [7], 0.108; with Torsin-1A (Homo sapiens) [8], 0.406; in the experiment with Torsin-1A (Homo sapiens) [9] it was 0.564; in experiment [10], 1.31. Further, the z-score is -3.3 (inactive) in [2], 0.15 (inactive) in [3], -0.329 (inactive) in [4] and 0.566 (inactive) in experiment [5].
Turning to `CCCCCC1=C2CNC(Cc3ccccc3)(C(=O)OC)C=C2C(C)C1=O` (stereo not given), the composite z-score in [1] is -0.176; in experiment [6], 0.0482; in [7], 0.222; with Torsin-1A (Homo sapiens) [8], -0.88; with Torsin-1A (Homo sapiens) [9], 0.154; in experiment [10], -0.695. Moreover, the z-score in experiment [2] was -1.49 (inactive); in [3] it was 0.949 (inactive); in [4], 0.4 (inactive); in experiment [5], 2.19 (inactive).
For `CC(C)=CCCC(C)=CC(O)C1C=CC2C(=O)NC(=O)C2N1Nc1ccccn1` (stereo not given), the composite z-score in experiment [1] was 0.827; in experiment [6], 0.968; in experiment [7] it was -0.154; in the experiment with Torsin-1A (Homo sapiens) [8], 1.61; in the experiment with Torsin-1A (Homo sapiens) [9], 1.53; in experiment [10], 2.08. Also, the z-score in experiment [2] was -0.614 (inactive); in experiment [3], -0.564 (inactive); in [4] it was -0.333 (inactive); in experiment [5] it was -0.0179 (inactive).
Regarding `CC1CC/C=C\[C@H]2OC34C=CCN(C(C)(C)C)C(=O)[C@H]3N(CCCO)C(=O)[C@@H]4C2C(=O)O1` (stereo not given in full), the composite z-score in experiment [1] was -0.0437; in experiment [6], -0.561; in [7] it was -0.128; with Torsin-1A (Homo sapiens) [8], 0.62; in the experiment with Torsin-1A (Homo sapiens) [9], 2.01; in experiment [10], -0.757. Moreover, the z-score in experiment [2] was -0.032 (inactive); in experiment [3], 1.08 (inactive); in experiment [4], 0.203 (inactive); in experiment [5], -0.539 (inactive).
Take `C=CCC(OC(C)=O)[C@@H]1[C@@H](N(Cc2cccc3ccccc23)C(=O)Cc2ccc(OC)cc2)c2cc(OCCCO)ccc2N1C(=O)Cc1ccc2ccccc2c1` (stereo not given in full): the composite z-score was -0.0841 in [1]; 0.175 in [6]; -0.181 in experiment [7]; -0.254 with Torsin-1A (Homo sapiens) [8]; -0.41 with Torsin-1A (Homo sapiens) [9]; 0.0227 in experiment [10]. The z-score is -1.91 (inactive) in experiment [2], 0.255 (inactive) in experiment [3], -0.854 (inactive) in experiment [4] and 1.38 (inactive) in experiment [5].
Consider `CCCC=C(CCC)[C@@H](NC(=O)OCC(C)C)c1ccc(C(=O)OC)cc1`, for which the composite z-score was -0.0326 in [1]; 0.153 in experiment [6]; -0.154 in experiment [7]; 0.841 with Torsin-1A (Homo sapiens) [8]; 0.104 with Torsin-1A (Homo sapiens) [9]; 0.23 in experiment [10]. Also, the z-score in experiment [2] is -1.07 (inactive); in experiment [3] it was 0.3 (inactive); in [4], -1.72 (inactive); in [5], 0.291 (inactive).
In the case of `COC(=O)[C@@]1(Cc2ccc(OC)cc2)[C@H]2c3cc(C(=O)N4CCCC4)n(Cc4ccc(C(F)(F)F)nc4)c3C[C@H]2CN1C(=O)c1ccccc1`, the composite z-score is 0.426 in experiment [1]; -0.012 in [6]; 0.225 in experiment [7]; 0.866 in the experiment with Torsin-1A (Homo sapiens) [8]; 0.52 with Torsin-1A (Homo sapiens) [9]; -0.246 in experiment [10]. The z-score is -2.36 (inactive) in experiment [2], 0.361 (inactive) in experiment [3], -0.372 (inactive) in experiment [4] and 0.945 (inactive) in experiment [5].
